SMILES strings stand for the structures. Compounds without any hit were thinned out: in the full panel of roughly 83,000, 20% have a hit.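 Each cell line was grown in a 96-well plate and treated with one concentration of compound for 48 hours. Values below 10 were considered active.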 Values without a mark were called inactive. The source made the active and inactive calls.

The assay deals with CCRF-CEM leukemia. Briefly: NCI-60 one-dose screen, 48 h (100 = growth as untreated, 0 = no growth, -100 = all killed). As to conditions: 10 µM unless noted.
`ClCCN(CCCl)C(c1ccccc1)c1ccc(Cl)cc1` (stereo unspecified): the growth was 15.3%.
For `CCCCn1cc(C(=O)/C(C#N)=C/c2cc3ccccc3nc2Cl)c2cc(OC)ccc21`, the growth was 33.4%.
Take `CCCCNCCc1ccccn1`: the growth is 92.4%.
The figure for `CC(=O)C1C(=O)N(C)C(=O)N(C)C1=O` is 97.2%; for `CC1(C)N=C(N)N=C(N)N1c1cccc(C(=O)Nc2cccc(S(=O)(=O)F)c2)c1` it is 97.5%.
As for `C[C@]12CC[C@@H]3C4=C(CC[C@H]3[C@@H]1CC[C@@H]2O)CC(=O)CC4`, the growth was 96.3%.
Under `Oc1ccccc1OB(Oc1ccccc1O)N(CCCl)CCCl` stands 18.4%; under `NC(Cc1ccc2c(c1)OCO2)c1ccc2c(c1)OCO2` (stereo unspecified), 98.2%; under `COc1ccc(-c2ccc(OC)c(OC)c2OC)cc1`, 10.1%.
For the compound `CC1(C)N=C(N)N=C(N)N1c1ccc(CCCCc2ccc(S(=O)(=O)F)cc2)c(Cl)c1`, the growth was 11.5%.
The figure for `COc1ccc(C2=NN(c3ccccc3)C(c3sc(N(CCCl)CCCl)nc3Cl)C2)cc1` (stereo unspecified) is 86.1%; for `Cc1ccc(N)cc1[As]=[As]c1cc(N)ccc1C` (stereo unspecified) it is -38% (active); for `C/C(=N/OC(=O)N(C)C)c1cc(Cl)ccc1Cl` it is 91.7%.
Under `CC1(C)N=C(N)N=C(N)N1c1ccc(CCCCc2ccc(S(=O)(=O)F)cc2)cc1` stands 23.4%; under `Cc1ccc(C(=O)C2CN(C)CCC2(O)c2ccc(C)cc2)cc1` (stereo unspecified), 106%.
The figure for `O=C1NC(=O)C(CN2C(=O)C3(c4ccccc42)[C@H](Cl)C(=O)N3c2ccccc2)C(=O)N1` (stereo partly specified) is 54.4%.

The record behind these values is PubChem BioAssay (NCI).
